In PubChem BioAssay AID1159580 (chemical genetic matrix, 2015):
Where “and” joins values, the source holds several entries; their conditions need not be identical. Equal entries are not always repeated. The whole screen tested about 5,500 compounds, of which about 2,000 (36%) were called active. Not shown: some 18% with an inconclusive outcome. No stated cut-off is given here; in the data, active means normalized growth mostly below about 0.91 (no sharp cut-off); inconclusive means no clear call, values can overlap the other calls; inactive means mostly above about 0.92. The list shows a part of the results.

Test: chemical genetic growth profiling, strain panel (AID 1159580);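 further: tested at 20 µM; growth read once vehicle control cultures reached saturation at 30 °C; 1 = growth at the plate median or of vehicle wells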
Conditions: growth OD
[1] = S. cerevisiae deletion strains, locus YAL013W, strain DEP1, stronger effect = lower value
[2] = S. cerevisiae deletion strains, locus YBR229C, strain ROT2, stronger effect = lower value
[3] = S. cerevisiae deletion strains, locus YDL101C, strain DUN1, stronger effect = lower value
[4] = S. cerevisiae deletion strains, locus YEL061C, strain CIN8, stronger effect = lower value
[5] = S. cerevisiae deletion strains, locus YGR078C, strain PAC10, stronger effect = lower value
[6] = S. cerevisiae deletion strains, locus YHR030C, strain SLT2, stronger effect = lower value
[7] = S. cerevisiae deletion strains, locus YHR087W, strain rtc3, stronger effect = lower value
[8] = S. cerevisiae deletion strains, locus YJL187C, strain SWE1, stronger effect = lower value
[9] = S. cerevisiae deletion strains, locus YJR043C, strain POL32, stronger effect = lower value
[10] = S. cerevisiae deletion strains, locus YJR075W, strain HOC1, stronger effect = lower value
[11] = S. cerevisiae deletion strains, locus YLR039C, strain RIC1, stronger effect = lower value
[12] = S. cerevisiae deletion strains, locus YLR058C, strain SHM2 (second series), stronger effect = lower value
[13] = S. cerevisiae deletion strains, locus YLR085C, strain ARP6, stronger effect = lower value
[14] = S. cerevisiae deletion strains, locus YLR262C, strain YPT6, stronger effect = lower value
[15] = S. cerevisiae deletion strains, locus YML094W, strain GIM5, stronger effect = lower value
[16] = S. cerevisiae deletion strains, locus YMR219W, strain ESC1, stronger effect = lower value
[17] = S. cerevisiae deletion strains, locus YMR263W, strain SAP30, stronger effect = lower value
[18] = S. cerevisiae deletion strains, locus YNL153C, strain GIM3, stronger effect = lower value
[19] = S. cerevisiae deletion strains, locus YNL298W, strain CLA4 (second series), stronger effect = lower value
[20] = S. cerevisiae deletion strains, locus YNL322C, strain KRE1, stronger effect = lower value
[21] = S. cerevisiae deletion strains, locus YNR030W, strain Alg12, stronger effect = lower value
[22] = S. cerevisiae deletion strains, locus YOL006C, strain TOP1, stronger effect = lower value
[23] = S. cerevisiae deletion strains, locus YPL055C, strain LGE1, stronger effect = lower value
[24] = S. cerevisiae deletion strains, locus YPL241C, strain CIN2, stronger effect = lower value
[25] = S. cerevisiae deletion strains, locus YPR135W, strain CTF4, stronger effect = lower value
[26] = S. cerevisiae strains, strain wild type, stronger effect = lower value

Measured: normalized growth

CC(=O)N/C(=C/c1ccc2c(c1)OCO2)C(=O)O
inactive: [1] 1.01 | [2] 1 | S. cerevisiae deletion strains, locus YCL061C, strain MRC1, stronger effect = lower value 1.02 | [3] 1 | S. cerevisiae deletion strains, locus YDR150W, strain NUM1, stronger effect = lower value 0.915 | [4] 1.02 | [5] 1 | S. cerevisiae deletion strains, locus YGR229C, strain SMI1, stronger effect = lower value 1.02 | [6] 1.06 | [7] 1 | [8] 1.01 | [9] 1.01 | [10] 1.02 | S. cerevisiae deletion strains, locus YKL190W, strain CNB1, stronger effect = lower value 1.01 | [11] 1.07 | [12] 1.01 | [13] 1.02 | [14] 1.07 | [15] 1.01 | [16] 1 | [17] 1.01 | [18] 1.01 | [19] 1.01 | [20] 1 | [21] 1.01 | [22] 1.04 | [23] 0.87 | [24] 1 | [25] 0.998 | [26] 1.02

CCOc1ccc(/C=C(\C)[N+](=O)[O-])cc1OC
inactive: S. cerevisiae deletion strains, locus YAR019C, strain CDC15, stronger effect = lower value 0.976 | S. cerevisiae deletion strains, locus YBL105C, strain PKC1, stronger effect = lower value 0.975 | S. cerevisiae deletion strains, locus YBR135W, strain CKS1, stronger effect = lower value 0.97 | S. cerevisiae deletion strains, locus YBR136W, strain MEC1, stronger effect = lower value 0.973 | S. cerevisiae deletion strains, locus YBR160W, strain CDC28, stronger effect = lower value 0.971 | S. cerevisiae deletion strains, locus YDL017W, strain CDC7, stronger effect = lower value 0.97 | S. cerevisiae deletion strains, locus YDL028C, strain MPS1, stronger effect = lower value 0.973 | S. cerevisiae deletion strains, locus YDL108W, strain KIN28, stronger effect = lower value 0.979 | S. cerevisiae deletion strains, locus YDL132W, strain cdc53, stronger effect = lower value 0.991 | S. cerevisiae deletion strains, locus YDR052C, strain DBF4, stronger effect = lower value 0.984 | S. cerevisiae deletion strains, locus YDR054C, strain cdc34, stronger effect = lower value 0.978 | S. cerevisiae deletion strains, locus YDR226W, strain ADK1, stronger effect = lower value 0.97 | S. cerevisiae deletion strains, locus YFL009W, strain cdc4, stronger effect = lower value 0.98 | S. cerevisiae deletion strains, locus YFL029C, strain CAK1, stronger effect = lower value 0.97 | S. cerevisiae deletion strains, locus YFR003C, strain YPI1, stronger effect = lower value 0.978 | S. cerevisiae deletion strains, locus YFR028C, strain CDC14, stronger effect = lower value 0.974 | S. cerevisiae deletion strains, locus YIL147C, strain SLN1, stronger effect = lower value 0.973 | S. cerevisiae deletion strains, locus YJL128C, strain PBS2, stronger effect = lower value 0.964 | S. cerevisiae deletion strains, locus YJR016C, strain ILV3, stronger effect = lower value 0.985 | S. cerevisiae deletion strains, locus YKL193C, strain SDS22, stronger effect = lower value 0.973 | S. cerevisiae deletion strains, locus YMR001C, strain CDC5, stronger effect = lower value 0.967 | S. cerevisiae deletion strains, locus YMR277W, strain FCP1, stronger effect = lower value 0.973 | S. cerevisiae deletion strains, locus YNL006W, strain LST8, stronger effect = lower value 0.976 | S. cerevisiae deletion strains, locus YNL161W, strain CBK1, stronger effect = lower value 0.961 | S. cerevisiae deletion strains, locus YNL207W, strain RIO2, stronger effect = lower value 0.977 | S. cerevisiae deletion strains, locus YNL222W, strain SSU72, stronger effect = lower value 0.976 | S. cerevisiae deletion strains, locus YOL078W, strain AVO1, stronger effect = lower value 0.98 | S. cerevisiae deletion strains, locus YOR329C, strain SCD5, stronger effect = lower value 0.965 | S. cerevisiae deletion strains, locus YPL209C, strain IPL1, stronger effect = lower value 0.968 | S. cerevisiae deletion strains, locus YPR025C, strain CCL1, stronger effect = lower value 0.969 | S. cerevisiae deletion strains, locus YPR106W, strain ISR1, stronger effect = lower value 0.972 | S. cerevisiae deletion strains, locus YPR111W, strain DBF20, stronger effect = lower value 0.978 | S. cerevisiae deletion strains, strain NNK1, stronger effect = lower value 0.975 | S. cerevisiae deletion strains, strain TSCII, stronger effect = lower value 0.977
active: [1] 0.525 | [2] 0.25 | [3] 0.426 | S. cerevisiae deletion strains, locus YDL134C, strain PPH21, stronger effect = lower value 0.106 | S. cerevisiae deletion strains, locus YDL214C, strain PRR2, stronger effect = lower value 0.471 | S. cerevisiae deletion strains, locus YDR477W, strain SNF1, stronger effect = lower value 0.516 | [4] 0.22 | S. cerevisiae deletion strains, locus YER123W, strain YCK3, stronger effect = lower value 0.232 | S. cerevisiae deletion strains, locus YER133W, strain GLC7, stronger effect = lower value 0.482 | S. cerevisiae deletion strains, locus YFR019W, strain FAB1, stronger effect = lower value 0.284 | S. cerevisiae deletion strains, locus YGR040W, strain KSS1, stronger effect = lower value 0.478 | S. cerevisiae deletion strains, locus YGR052W, strain FMP48, stronger effect = lower value 0.382 | [5] 0.437 | S. cerevisiae deletion strains, locus YGR092W, strain DBF2, stronger effect = lower value 0.226 | [6] 0.0845 and 0.197 | S. cerevisiae deletion strains, locus YHR079C, strain IRE1, stronger effect = lower value 0.313 | S. cerevisiae deletion strains, locus YHR082C, strain KSP1, stronger effect = lower value 0.429 | [7] 0.401 | S. cerevisiae deletion strains, locus YHR205W, strain SCH9, stronger effect = lower value 0.57 | S. cerevisiae deletion strains, locus YJL095W, strain BCK1, stronger effect = lower value 0.269 | S. cerevisiae deletion strains, locus YJL157C, strain FAR1, stronger effect = lower value 0.46 | [8] 0.434 | [9] 0.602 | S. cerevisiae deletion strains, locus YJR066W, strain TOR1 (second series), stronger effect = lower value 0.126 | S. cerevisiae deletion strains, locus YJR066W, strain TOR1, stronger effect = lower value 0.257 | [10] 0.178 | S. cerevisiae deletion strains, locus YKL048C, strain ELM1, stronger effect = lower value 0.534 | S. cerevisiae deletion strains, locus YKL067W, strain YNK1, stronger effect = lower value 0.458 | S. cerevisiae deletion strains, locus YKL101W, strain HSL1, stronger effect = lower value 0.393 | S. cerevisiae deletion strains, locus YKL203C, strain TOR2, stronger effect = lower value 0.489 | [11] 0.285 | [12] 0.651 | [13] 0.163 | S. cerevisiae deletion strains, locus YLR113W, strain HOG1, stronger effect = lower value 0.203 | S. cerevisiae deletion strains, locus YLR133W, strain CKI1, stronger effect = lower value 0.547 | [14] 0.283 | S. cerevisiae deletion strains, locus YLR403W, strain SFP1, stronger effect = lower value 0.497 | S. cerevisiae deletion strains, locus YML070W, strain DAK1, stronger effect = lower value 0.295 | [15] 0.145 | S. cerevisiae deletion strains, locus YMR205C, strain PFK2 (second series), stronger effect = lower value 0.554 | [16] 0.285 | [17] 0.463 | S. cerevisiae deletion strains, locus YNL020C, strain ARK1, stronger effect = lower value 0.528 | [18] 0.171 | S. cerevisiae deletion strains, locus YNL183C, strain NPR1, stronger effect = lower value 0.359 | [19] 0.204 | S. cerevisiae deletion strains, locus YNL307C, strain MCK1 (second series), stronger effect = lower value 0.364 | [20] 0.873 | [21] 0.0808 | [22] 0.0719 | S. cerevisiae deletion strains, locus YOL136C, strain PFK27, stronger effect = lower value 0.374 | S. cerevisiae deletion strains, locus YOR061W, strain CKA2, stronger effect = lower value 0.571 | S. cerevisiae deletion strains, locus YOR119C, strain RIO1, stronger effect = lower value 0.444 | S. cerevisiae deletion strains, locus YOR231W, strain MKK1, stronger effect = lower value 0.289 | S. cerevisiae deletion strains, locus YPL031C, strain PHO85, stronger effect = lower value 0.409 | [23] 0.86 | S. cerevisiae deletion strains, locus YPL153C, strain RAD53, stronger effect = lower value 0.318 | S. cerevisiae deletion strains, locus YPL204W, strain HRR25, stronger effect = lower value 0.431 | [24] 0.0938 | S. cerevisiae deletion strains, locus YPL256C, strain CLN2, stronger effect = lower value 0.266 | [25] 0.233 | [26] 0.0825
